Compounds without any hit were thinned out: in the full panel of roughly 83,000, 20% have a hit.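 For each line, cells grew in 96-well plates with the test compound present at a single concentration for 48 hours.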 Unmarked numbers belong to inactive results. Activity calls are given as the source filed them. Rule for the calls: active = growth percent below 10; inactive = the rest.

Some test systems named below: DU-145 prostate; K-562 leukemia; MALME-3M melanoma; MDA-MB-231 breast; RXF 393 renal; SF-268 CNS; SF-295 CNS; SF-539 CNS; UACC-257 melanoma; M14 melanoma.
Assay in all cases: NCI-60 one-dose screen, 48 h (100 = growth as untreated, 0 = no growth, -100 = all killed)
What all share (conditions): 10 µM unless noted

As for `Fc1ccc(CNc2cccc3[nH]c(C(F)(F)F)nc23)cc1`, the growth in the assay on DU-145 prostate was 93.5%; with K-562 leukemia, 13%; with MALME-3M melanoma, 103%; in the assay on MDA-MB-231 breast, 73.8%; in the assay with RXF 393 renal, 99.1%; in the assay on SF-268 CNS, 76.9%. Moreover, the growth in the assay with SF-295 CNS is 89.9%; in the assay on SF-539 CNS, 97%; with UACC-257 melanoma, 101%; in the assay with M14 melanoma, 109%.

In the case of `COc1cccc(-c2nc3sccn3c2-c2ccnc(NCCNS(=O)(=O)c3ccc(F)cc3)c2)c1`, the growth is 26.3% in the assay on DU-145 prostate; 13.4% in the assay with K-562 leukemia; 42.7% in the assay with MALME-3M melanoma; 55.6% with MDA-MB-231 breast; 42.2% in the assay with RXF 393 renal; 34.7% with SF-268 CNS. For the same compound, the growth in the assay with SF-295 CNS is 14.5%; in the assay with SF-539 CNS, 55.5%; in the assay with UACC-257 melanoma, 40%; in the assay on M14 melanoma, 23.9%.

`CC1(C)CC[C@]2(C(=O)Nc3ccccn3)CC[C@]3(C)C(=CC[C@@H]4[C@@]5(C)C/C(=C/c6cccnc6)C(=O)C(C)(C)[C@@H]5CC[C@]43C)[C@H]2C1`: the growth is 53.2% with DU-145 prostate; 18.7% in the assay with K-562 leukemia; 48.3% in the assay on MALME-3M melanoma; 73.2% in the assay with MDA-MB-231 breast; 33.3% in the assay on RXF 393 renal; 53.5% in the assay with SF-268 CNS. Moreover, the growth in the assay on SF-295 CNS was 38.1%; in the assay on SF-539 CNS, 51.6%; with UACC-257 melanoma, 26.2%; in the assay with M14 melanoma, 35.6%.

In the case of `O=C1c2cccc3cccc(c23)C(=O)N1CCCCCN1CCN(CCCCCOc2ccc(-c3nc4ccc(N5CCOCC5)cc4[nH]3)cc2)CC1`, the growth with DU-145 prostate is 97.4%; with K-562 leukemia it was 19.6%; with MALME-3M melanoma, 82.6%; in the assay on MDA-MB-231 breast it was 108%; with RXF 393 renal, -11.5% (active); in the assay on SF-268 CNS, 136%. For the same compound, the growth in the assay with SF-295 CNS is 16.3%; in the assay on SF-539 CNS it was 54.4%; in the assay with UACC-257 melanoma, 56.3%; in the assay on M14 melanoma, 50.6%.

For the compound `O=C1NC(=S)NC(=O)C1CC(=O)n1c(-c2ccccc2)nc2ccccc21`, the growth in the assay with DU-145 prostate is 113%; with K-562 leukemia it was 98.6%; in the assay on MALME-3M melanoma, 93%; in the assay with MDA-MB-231 breast, 88%; in the assay on RXF 393 renal, 110%; in the assay on SF-268 CNS it was 93.8%. The growth was 96.3% in the assay with SF-295 CNS, 94.1% in the assay with SF-539 CNS, 111% with UACC-257 melanoma and 99% in the assay on M14 melanoma.

With `COc1ccc(/C=C\c2cc(OC)c(OC)c(OC)c2)cc1OCC(=O)Nc1ccc2nc(C)sc2c1`, the growth with DU-145 prostate is 64.6%; in the assay on K-562 leukemia, 18.4%; in the assay on MALME-3M melanoma it was 42.2%; with MDA-MB-231 breast, 37.1%; with RXF 393 renal, 70.3%; in the assay on SF-268 CNS, 52.1%. Also, the results for the growth with SF-539 CNS, with UACC-257 melanoma and in the assay on M14 melanoma were 57.1%, 58.5% and 25.9%, respectively.

In the case of `O=C1Nc2ccc(Br)cc2C12Oc1ccccc1C1CC(c3ccc(F)cc3)=NN12` (configuration not stated), the growth in the assay with DU-145 prostate was 100%; with K-562 leukemia, 84.7%; in the assay on MALME-3M melanoma it was 103%; in the assay on MDA-MB-231 breast, 105%; in the assay on RXF 393 renal it was 102%; in the assay with SF-268 CNS it was 85.5%. Also, the growth with SF-295 CNS was 97.9%; in the assay with SF-539 CNS, 91.9%; in the assay on UACC-257 melanoma it was 104%; with M14 melanoma, 103%.

Regarding `Nc1n[nH]c2ccc([C@@H]3Nc4cc5c(cc4[C@H]4C6CCC(C6)[C@@H]34)C(=O)NC5)cc12` (some centres not stated), the growth is -17.9% (active) in the assay with DU-145 prostate; 7.25% (active) in the assay on K-562 leukemia; 49.8% in the assay on MALME-3M melanoma; 37.9% with MDA-MB-231 breast; 27.1% in the assay on RXF 393 renal; 22.8% in the assay with SF-268 CNS. The growth with SF-295 CNS is 10.8%; with SF-539 CNS it was -24.9% (active); in the assay on UACC-257 melanoma, 76.7%; with M14 melanoma, 7.72% (active).

Regarding `FC(F)(F)c1[nH]ncc1-c1nc2ccc3n[nH]c(C#Cc4cccnc4)c3c2c2c1CCCC2`, the growth in the assay with DU-145 prostate was 45.1%; with K-562 leukemia, 44.6%; in the assay with MALME-3M melanoma it was 22.8%; in the assay with MDA-MB-231 breast, 51.7%; in the assay on RXF 393 renal it was 21.4%; in the assay with SF-268 CNS, 49.6%. For the same compound, the growth in the assay on SF-295 CNS is 42.7%; in the assay on SF-539 CNS, 19.6%; with UACC-257 melanoma, 57.7%; with M14 melanoma, 27.2%.

Consider `O=C(/C=C/c1cccc(Cl)c1)c1ccc(O)c(CN2CCN(c3cc4c(cc3F)c(=O)c(C(=O)O)cn4C3CC3)CC2)c1`, for which the growth is 34.6% with DU-145 prostate; 20.4% with K-562 leukemia; 44.1% in the assay on MALME-3M melanoma; 70.5% in the assay with MDA-MB-231 breast; 39.5% in the assay on RXF 393 renal; 36.9% in the assay with SF-268 CNS. The growth in the assay with SF-295 CNS was 43.5%; in the assay with SF-539 CNS, 40.9%; in the assay with UACC-257 melanoma, 80.5%; with M14 melanoma, 43%.

For the compound `CCOc1cc2ncc(C#N)c(Nc3ccc(OCc4cccc(F)c4)c(Cl)c3)c2cc1NC(=O)CCCCC1CCSS1` (configuration not stated), the growth in the assay with DU-145 prostate is 97.4%; with K-562 leukemia, 80.3%; in the assay on MALME-3M melanoma it was 125%; in the assay on MDA-MB-231 breast, 96.2%; in the assay with RXF 393 renal, 97.9%; with SF-268 CNS it was 95.7%. The growth in the assay with SF-295 CNS is 106%; in the assay with SF-539 CNS it was 108%; in the assay with UACC-257 melanoma, 81%; with M14 melanoma, 93.1%.

Turning to `COCCNc1ccc2c3c(cccc13)C(=O)N(CCN(C)C)C2=O`, the growth in the assay on DU-145 prostate is 27.7%; in the assay on K-562 leukemia it was -7.82% (active); in the assay on MALME-3M melanoma it was 22.2%; in the assay with MDA-MB-231 breast it was 46.6%; in the assay with RXF 393 renal it was -23.7% (active); in the assay on SF-268 CNS, 26.3%. Moreover, the growth was 16.8% in the assay with SF-295 CNS, 22.9% in the assay on SF-539 CNS, 16.8% with UACC-257 melanoma and 29% in the assay with M14 melanoma.

Take `O=C(Oc1cccnc1)c1ccsc1Nc1ccnc(C(F)(F)F)c1`: the growth was 108% with DU-145 prostate; 25.7% in the assay with K-562 leukemia; 84.9% in the assay on MALME-3M melanoma; 63.2% in the assay on MDA-MB-231 breast; 105% with RXF 393 renal; 42.6% in the assay with SF-268 CNS. In addition, the values for the growth in the assay on SF-539 CNS and in the assay with UACC-257 melanoma were 99.9% and 76%, respectively.

For the origin of these results see PubChem BioAssay (NCI).
